Records with an inconclusive call do not appear. Where a call stands in place of a potency, no number is given. Where a structure was tested more than once in an assay, its records may differ in their call. The source made the active and inactive calls. Calls follow the shape of the full dose curve.
Biological target: Acetylcholinesterase (Homo sapiens) (UniProt P22303)
Assay: Acetylcholinesterase (AChE) small molecule antagonists: colormetric cell-based qHTS assay (AID 1347395); also: nearly all actives have a fitted effect of over 30% in size; also: potency is read from the fitted curve at half-maximal effect
Details: SH-SY5Y cells AChE activity, colorimetric (Ellman); series mostly up to 115 µM
Summary of the method: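 In this cell-based qHTS, attached SH-SY5Y cells were treated with test chemicals for 30 min, after which acetylthiocholine hydrolysis was followed by DTNB colour development over 90 min at 37 C.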

Sequence of Acetylcholinesterase (Homo sapiens) (P22303 whole entry, looked up): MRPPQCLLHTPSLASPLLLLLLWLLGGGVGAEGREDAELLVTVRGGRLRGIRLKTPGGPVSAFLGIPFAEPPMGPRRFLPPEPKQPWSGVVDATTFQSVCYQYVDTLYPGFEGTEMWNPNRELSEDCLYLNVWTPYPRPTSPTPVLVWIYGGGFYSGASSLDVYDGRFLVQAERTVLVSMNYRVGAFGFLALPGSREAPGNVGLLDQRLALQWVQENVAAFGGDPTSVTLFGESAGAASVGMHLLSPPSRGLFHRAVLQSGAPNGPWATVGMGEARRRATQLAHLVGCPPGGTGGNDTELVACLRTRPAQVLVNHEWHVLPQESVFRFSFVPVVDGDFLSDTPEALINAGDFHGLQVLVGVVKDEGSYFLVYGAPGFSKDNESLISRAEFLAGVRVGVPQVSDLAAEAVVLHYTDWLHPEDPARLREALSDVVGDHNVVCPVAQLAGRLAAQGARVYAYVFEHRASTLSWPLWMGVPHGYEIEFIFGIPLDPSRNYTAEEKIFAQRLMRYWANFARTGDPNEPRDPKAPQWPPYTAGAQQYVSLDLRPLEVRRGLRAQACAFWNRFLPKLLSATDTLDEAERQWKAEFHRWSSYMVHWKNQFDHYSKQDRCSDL

**Q.** How did the Potency turn out when `O=C(O)Cc1ccc(Cl)cc1Cl` was run?
**A.** inactive

**Q.** Which Potency does the source give for `CCC(C(=O)NC(=O)NC(C)=O)c1ccccc1` (stereo not given) here?
**A.** inactive

**Q.** `CCCCC(CC)COC(=O)c1ccc(N(C)C)cc1` (stereo not given) was tested. Which Potency did it give?
**A.** inactive

**Q.** Which Potency does the source give for `CC[Si](OC(C)=O)(OC(C)=O)OC(C)=O` here?
**A.** inactive

**Q.** For `C[C@H](N)[C@H](O)c1cccc(O)c1`, which Potency is on record?
**A.** inactive

**Q.** `O=c1[nH]c2ccc(Cl)cc2o1` was tested. Which Potency did it give?
**A.** inactive

**Q.** Which Potency does the source give for `Cc1ccccc1CCO` here?
**A.** inactive

**Q.** `OC[C@@H](O)[C@@H](O)[C@H](O)[C@H](O)CO` was tested. Which Potency did it give?
**A.** inactive

**Q.** How did the Potency turn out when `CCCCCCCC(OC)OC` was run?
**A.** inactive

**Q.** `COc1ccc(C(=O)N2CCN(CC(=O)N3CCOCC3)CC2)cc1` was tested. Which Potency did it give?
**A.** inactive

**Q.** With `CN1Cc2cc(C(=O)N3CCC(C4CCNCC4)CC3)ccc2NC(CC(=O)O)C1=O` (stereo not given) as the compound, how does the Potency read?
**A.** inactive

**Q.** How did the Potency turn out when `CCc1cccc(C)c1N(C(=O)CS(=O)(=O)O)C(C)COC` (stereo not given) was run?
**A.** inactive

**Q.** `CC(c1cc(C(C)(C)C)cc(C(C)(C)C)c1O)c1cc(C(C)(C)C)cc(C(C)(C)C)c1O` was tested. Which Potency did it give?
**A.** inactive

**Q.** Which Potency does the source give for `O=C(OCCOCCO)c1ccccc1Nc1cccc(C(F)(F)F)c1` here?
**A.** inactive

**Q.** Which Potency does the source give for `CC(C(=O)O)c1ccc2c(c1)CC(=O)c1ccccc1S2` (stereo not given) here?
**A.** inactive

**Q.** How did the Potency turn out when `O=C[C@@H](O)[C@H](O)[C@H](O)CO` was run?
**A.** inactive

**Q.** `C=CC(C)(CCC=C(C)C)OC(C)=O` (stereo not given) was tested. Which Potency did it give?
**A.** inactive

**Q.** `O=[N+]([O-])c1ccc(CCO)cc1` was tested. Which Potency did it give?
**A.** inactive

**Q.** How did the Potency turn out when `COC(=O)c1sccc1S(N)(=O)=O` was run?
**A.** inactive

**Q.** How did the Potency turn out when `CCCCCCOC(=O)C(C)C` was run?
**A.** inactive

**Q.** Which Potency does the source give for `O=C(Cl)c1ccc(F)c(Cl)c1` here?
**A.** inactive

**Q.** For `C=Cc1cccc(C)c1`, which Potency is on record?
**A.** inactive

**Q.** With `O=C(O)Cn1c(C(=O)Nc2nc(-c3ccccc3Cl)cs2)cc2ccccc21` as the compound, how does the Potency read?
**A.** inactive

**Q.** With `Cc1ccc(C)c([N+](=O)[O-])c1` as the compound, how does the Potency read?
**A.** inactive

**Q.** How did the activity, negative = inhibition turn out when `C/C(=C(\CCOP(=O)(O)O)SC(=O)c1ccccc1)N(C=O)Cc1cnc(C)nc1N` was run?
**A.** -0.469% [at 10.5 µM] (inactive)

**Q.** `Cc1ccc2n[nH]nc2c1` was tested. Which Potency did it give?
**A.** inactive

**Q.** For `O=c1[nH]cc(F)c(=O)[nH]1`, which Potency is on record?
**A.** 20.8 µM (active) and inactive

**Q.** With `CC(CCO)CCc1ccccc1` (stereo not given) as the compound, how does the Potency read?
**A.** inactive

**Q.** How did the Potency turn out when `CC(C)=CCC1C(=O)N(c2ccccc2)N(c2ccccc2)C1=O` was run?
**A.** inactive

**Q.** With `CCCCOCCOCCO` as the compound, how does the Potency read?
**A.** inactive

**Q.** How did the Potency turn out when `O=S(=O)(Cl)c1c(Cl)cccc1Cl` was run?
**A.** inactive

**Q.** How did the Potency turn out when `CSc1ccc(O)cc1C` was run?
**A.** inactive

**Q.** With `Nc1nc2ncc(CNc3ccc(C(=O)N[C@@H](CCC(=O)O)C(=O)O)cc3)nc2c(=O)[nH]1` as the compound, how does the Potency read?
**A.** inactive

**Q.** For `CC(=O)O[C@H]1C[C@@H]2CC[C@@]1(C)C2(C)C`, which Potency is on record?
**A.** inactive

**Q.** Which Potency does the source give for `CCC(=O)c1c(O)cc(O)cc1O` here?
**A.** inactive

**Q.** With `Cc1cccc(O)c1` as the compound, how does the Potency read?
**A.** inactive

**Q.** `O=[N+]([O-])c1ccc(O)c2ncccc12` was tested. Which Potency did it give?
**A.** inactive

**Q.** `Cc1cccc(C)c1NC(=O)CN1CCN(CCCC(c2ccc(F)cc2)c2ccc(F)cc2)CC1` was tested. Which Potency did it give?
**A.** inactive

**Q.** For `CC(C)C[C@H](NC(=O)[C@H](Cc1ccccc1)NC(=O)c1cnccn1)B(O)O`, which Potency is on record?
**A.** inactive

**Q.** How did the Potency turn out when `CC(C)CC(C)O` (stereo not given) was run?
**A.** inactive

Biological target: Acetylcholinesterase (Homo sapiens) (UniProt P22303)
Assay: Acetylcholinesterase (AChE) small molecule antagonists: enzyme-based qHTS assay (AID 1347397); also: nearly all actives have a fitted effect of over 55% in size
Details: Potency: AChE enzyme activity inhibition; outcome: AChE enzyme activity inhibition; series mostly up to 115 µM
Summary of the method: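 First, recombinant human AChE (50 mU/mL as dispensed) received test compound or DMSO. Second, plates stood 30 min at room temperature. Third, DTNB and acetylthiocholine were added, followed by 10 min at room temperature and colorimetric detection.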

**Q.** For `O=C(O)Cc1ccc(Cl)cc1Cl`, which Potency is on record?
**A.** inactive

**Q.** With `CCC(C(=O)NC(=O)NC(C)=O)c1ccccc1` (stereo not given) as the compound, how does the Potency read?
**A.** inactive

**Q.** Which Potency does the source give for `CCCCC(CC)COC(=O)c1ccc(N(C)C)cc1` (stereo not given) here?
**A.** inactive

**Q.** `CC[Si](OC(C)=O)(OC(C)=O)OC(C)=O` was tested. Which Potency did it give?
**A.** inactive

**Q.** `C[C@H](N)[C@H](O)c1cccc(O)c1` was tested. Which Potency did it give?
**A.** inactive

**Q.** `O=c1[nH]c2ccc(Cl)cc2o1` was tested. Which Potency did it give?
**A.** inactive

**Q.** For `Cc1ccccc1CCO`, which Potency is on record?
**A.** inactive

**Q.** How did the Potency turn out when `OC[C@@H](O)[C@@H](O)[C@H](O)[C@H](O)CO` was run?
**A.** inactive

**Q.** With `CCCCCCCC(OC)OC` as the compound, how does the Potency read?
**A.** inactive

**Q.** Which Potency does the source give for `COc1ccc(C(=O)N2CCN(CC(=O)N3CCOCC3)CC2)cc1` here?
**A.** inactive

**Q.** How did the Potency turn out when `CN1Cc2cc(C(=O)N3CCC(C4CCNCC4)CC3)ccc2NC(CC(=O)O)C1=O` (stereo not given) was run?
**A.** inactive

**Q.** For `CCc1cccc(C)c1N(C(=O)CS(=O)(=O)O)C(C)COC` (stereo not given), which Potency is on record?
**A.** inactive

**Q.** `CC(c1cc(C(C)(C)C)cc(C(C)(C)C)c1O)c1cc(C(C)(C)C)cc(C(C)(C)C)c1O` was tested. Which Potency did it give?
**A.** inactive

**Q.** How did the Potency turn out when `O=C(OCCOCCO)c1ccccc1Nc1cccc(C(F)(F)F)c1` was run?
**A.** inactive

**Q.** With `CC(C(=O)O)c1ccc2c(c1)CC(=O)c1ccccc1S2` (stereo not given) as the compound, how does the Potency read?
**A.** inactive

**Q.** `O=C[C@@H](O)[C@H](O)[C@H](O)CO` was tested. Which Potency did it give?
**A.** inactive

**Q.** How did the Potency turn out when `C=CC(C)(CCC=C(C)C)OC(C)=O` (stereo not given) was run?
**A.** inactive

**Q.** Which Potency does the source give for `O=[N+]([O-])c1ccc(CCO)cc1` here?
**A.** inactive

**Q.** For `COC(=O)c1sccc1S(N)(=O)=O`, which Potency is on record?
**A.** inactive

**Q.** For `CCCCCCOC(=O)C(C)C`, which Potency is on record?
**A.** inactive

**Q.** Which Potency does the source give for `O=C(Cl)c1ccc(F)c(Cl)c1` here?
**A.** inactive

**Q.** How did the Potency turn out when `C=Cc1cccc(C)c1` was run?
**A.** inactive

**Q.** With `O=C(O)Cn1c(C(=O)Nc2nc(-c3ccccc3Cl)cs2)cc2ccccc21` as the compound, how does the Potency read?
**A.** inactive

**Q.** Which Potency does the source give for `Cc1ccc(C)c([N+](=O)[O-])c1` here?
**A.** inactive

**Q.** With `C/C(=C(\CCOP(=O)(O)O)SC(=O)c1ccccc1)N(C=O)Cc1cnc(C)nc1N` as the compound, how does the activity change, negative = inhibition read?
**A.** 0.584% [at 10.5 µM] (inactive)

**Q.** `Cc1ccc2n[nH]nc2c1` was tested. Which Potency did it give?
**A.** inactive

**Q.** For `O=c1[nH]cc(F)c(=O)[nH]1`, which Potency is on record?
**A.** inactive

**Q.** For `CC(CCO)CCc1ccccc1` (stereo not given), which Potency is on record?
**A.** inactive

**Q.** Which Potency does the source give for `CC(C)=CCC1C(=O)N(c2ccccc2)N(c2ccccc2)C1=O` here?
**A.** inactive

**Q.** How did the Potency turn out when `CCCCOCCOCCO` was run?
**A.** inactive

**Q.** With `O=S(=O)(Cl)c1c(Cl)cccc1Cl` as the compound, how does the Potency read?
**A.** inactive

**Q.** `CSc1ccc(O)cc1C` was tested. Which Potency did it give?
**A.** inactive

**Q.** With `Nc1nc2ncc(CNc3ccc(C(=O)N[C@@H](CCC(=O)O)C(=O)O)cc3)nc2c(=O)[nH]1` as the compound, how does the Potency read?
**A.** inactive

**Q.** With `CC(=O)O[C@H]1C[C@@H]2CC[C@@]1(C)C2(C)C` as the compound, how does the Potency read?
**A.** inactive

**Q.** `CCC(=O)c1c(O)cc(O)cc1O` was tested. Which Potency did it give?
**A.** inactive

**Q.** Which Potency does the source give for `Cc1cccc(O)c1` here?
**A.** inactive

**Q.** `O=[N+]([O-])c1ccc(O)c2ncccc12` was tested. Which Potency did it give?
**A.** inactive

**Q.** For `Cc1cccc(C)c1NC(=O)CN1CCN(CCCC(c2ccc(F)cc2)c2ccc(F)cc2)CC1`, which Potency is on record?
**A.** inactive

**Q.** Which Potency does the source give for `CC(C)C[C@H](NC(=O)[C@H](Cc1ccccc1)NC(=O)c1cnccn1)B(O)O` here?
**A.** inactive

**Q.** How did the Potency turn out when `CC(C)CC(C)O` (stereo not given) was run?
**A.** inactive
